This note sets out measurements from PubChem BioAssay (NCI).

A short description of assay [1]: NCI Yeast Anticancer Drug Screen. Data for the rad50 strain (AID 155).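 Also: 0% = growth of vehicle-only cultures of the same strain.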 Conditions: S. cerevisiae rad50 strain growth inhibition, stronger effect = higher value. The method in brief: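 Yeast carrying a defined DNA repair defect were exposed to test compounds, and growth was compared with vehicle-treated controls to give percent inhibition.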
Assay [2] is described as follows: NCI Yeast Anticancer Drug Screen. Data for the mec2-1 strain (AID 157). The note with it: S. cerevisiae mec2-1 strain, stronger effect = higher value. The method in brief: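 Using mec2-1 yeast: add compound, measure growth, express inhibition versus vehicle-treated cultures.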
Assay [3] in a line: NCI Yeast Anticancer Drug Screen. Data for the sgs1 mgt1 strain (AID 161).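 Also: 0% = growth of cultures given vehicle only.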 Conditions: S. cerevisiae sgs1 mgt1 strain, stronger effect = higher value. The method in brief: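 This yeast growth screen uses a strain with defined DNA-repair lesions; compound-treated growth is compared with vehicle-treated growth.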
Assay [4] is described as follows: NCI Yeast Anticancer Drug Screen. Data for the cln2 rad14 strain (AID 165).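 Also: 0% = growth equal to vehicle treated cultures.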 The note with it: S. cerevisiae cln2 rad14 strain, stronger effect = higher value. An outline of the steps:
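Yeast strain cln2 rad14, bearing defects in cell cycle control and DNA repair, serves as the test system; values reflect growth inhibition compared with vehicle.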

A short description of assay [5]: NCI Yeast Anticancer Drug Screen. Data for the bub3 strain (AID 167). Conditions: S. cerevisiae bub3 mutant strain, stronger effect = higher value. An outline of the steps: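 Compounds were applied to a genetically altered yeast strain carrying a cell-cycle control defect. Growth inhibition was scored against vehicle-treated controls.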
The nature of assay [6]: NCI Yeast Anticancer Drug Screen. Data for the mlh1 rad18 strain (AID 175). The note with it: S. cerevisiae mlh1 rad18 strain growth inhibition, stronger effect = higher value. An outline of the steps:
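Steps: expose repair-defective yeast to compound; measure growth; express inhibition against vehicle-treated controls.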

Where [7] appears, read: at 5.0 µM (retest, dose inferred, filed as 0.5).
[8] abbreviates: at 50.0 µM (retest, dose inferred, filed as 5.0).

The panel holds about 79,000 compounds, 15% with a hit somewhere; the sample as a whole holds those more often. Unmarked numbers belong to inactive results. Calls of active or inactive are those of the source. Rule as the data show it: active = growth inhibition above about 70%; inactive = the rest.

In the case of `[Cl-].[Rh+3].c1ccc(-c2ccnc3c2ccc2c(-c4ccccc4)ccnc23)cc1.c1ccc(-c2ccnc3c2ccc2c(-c4ccccc4)ccnc23)cc1.c1ccc(-c2ccnc3c2ccc2c(-c4ccccc4)ccnc23)cc1`, the growth inhibition in assay [1] (setting [7]) is -27%; in assay [1] (setting [8]) it was 65%; in assay [1] (at 50.0 µM), 97.1% (active); in assay [2] (setting [7]), -15%; in assay [2] (setting [8]), 26%; in assay [2] (at 50.0 µM), 88.9% (active). In addition, the growth inhibition in assay [3] (setting [7]) was -10%; in assay [3] (setting [8]) it was 87% (active); in assay [3] (at 50.0 µM), 94.5% (active); in assay [4] (setting [7]), -4%; in assay [4] (setting [8]), 43%; in assay [4] (at 50.0 µM), 85.7% (active). The growth inhibition is -7% in assay [5] (setting [7]); 38% in assay [5] (setting [8]); 90.8% (active) in assay [5] (at 50.0 µM); -12% in assay [6] (setting [7]); 88% (active) in assay [6] (setting [8]); 95.9% (active) in assay [6] (at 50.0 µM).

Take `CCCCCCCCCCCCCCCC[N+](C)(C)C`: the growth inhibition in assay [1] (setting [7]) is 53%; in assay [1] (setting [8]) it was 94% (active); in assay [1] (at 50.0 µM), 91.3% (active); in assay [2] (setting [7]) it was 45%; in assay [2] (setting [8]), 87% (active); in assay [2] (at 50.0 µM), 93.1% (active). Further, the growth inhibition in assay [3] (setting [7]) is 93% (active); in assay [3] (setting [8]), 97% (active); in assay [4] (setting [7]), 82% (active); in assay [4] (setting [8]), 97% (active); in assay [5] (setting [7]) it was 97% (active); in assay [5] (setting [8]), 96% (active). Further, the growth inhibition in assay [6] (setting [7]) is 30%; in assay [6] (setting [8]), 84% (active); in assay [6] (at 50.0 µM), 91.7% (active).

In the case of `N#Cc1ccc(Br)cc1[N+](=O)[O-]`, the growth inhibition was 45% in assay [1] (setting [7]); 64% in assay [1] (setting [8]); 91.2% (active) in assay [1] (at 50.0 µM); 41% in assay [2] (setting [7]); 63% in assay [2] (setting [8]); 93.2% (active) in assay [2] (at 50.0 µM). Also, the growth inhibition in assay [3] (setting [7]) is 74% (active); in assay [3] (setting [8]) it was 100% (active); in assay [4] (setting [7]) it was 90% (active); in assay [4] (setting [8]), 100% (active); in assay [5] (setting [7]), 87% (active); in assay [5] (setting [8]) it was 100% (active). For the same compound, the growth inhibition in assay [6] (setting [7]) is 33%; in assay [6] (setting [8]), 61%; in assay [6] (at 50.0 µM), 92% (active).

`CCC[CH2][Sn]([CH2]CCC)([CH2]CCC)[O]C(=O)C(OC(C)=O)c1ccccc1` (stereo unspecified): the growth inhibition in assay [1] (setting [7]) is 99% (active); in assay [1] (setting [8]), 99% (active); in assay [1] (at 50.0 µM) it was 91.5% (active); in assay [2] (setting [7]) it was 99% (active); in assay [2] (setting [8]) it was 99% (active); in assay [2] (at 50.0 µM), 92.2% (active). Besides, the growth inhibition was 99% (active) in assay [3] (setting [7]); 99% (active) in assay [3] (setting [8]); 91.5% (active) in assay [3] (at 50.0 µM); 99% (active) in assay [5] (setting [7]); 99% (active) in assay [5] (setting [8]); 90.2% (active) in assay [5] (at 50.0 µM). The growth inhibition is 100% (active) in assay [6] (setting [7]), 100% (active) in assay [6] (setting [8]) and 91% (active) in assay [6] (at 50.0 µM).

As to `COc1cc(-c2ccc(-[n+]3nc(-c4ccc([N+](=O)[O-])cc4)nn3-c3ccc([N+](=O)[O-])cc3)c(OC)c2)ccc1-[n+]1nc(-c2ccc([N+](=O)[O-])cc2)nn1-c1ccc([N+](=O)[O-])cc1`, the growth inhibition in assay [1] (setting [7]) was 95% (active); in assay [1] (setting [8]), 94% (active); in assay [1] (at 50.0 µM) it was 89.5% (active); in assay [2] (setting [7]), 98% (active); in assay [2] (setting [8]) it was 98% (active); in assay [2] (at 50.0 µM) it was 91.4% (active). Further, the growth inhibition in assay [3] (setting [7]) is 94% (active); in assay [3] (setting [8]), 96% (active); in assay [3] (at 50.0 µM), 90.2% (active); in assay [4] (setting [7]), 96% (active); in assay [4] (setting [8]) it was 97% (active); in assay [4] (at 50.0 µM), 88.5% (active). For the same compound, the values for the growth inhibition in assay [6] (setting [7]), in assay [6] (setting [8]) and in assay [6] (at 50.0 µM) were 97% (active), 96% (active) and 90% (active), respectively.

As for `Cc1nnc(N/N=C/c2ccc([N+](=O)[O-])o2)[nH]c1=O`, the growth inhibition in assay [1] (setting [7]) was -5%; in assay [1] (setting [8]), 36%; in assay [1] (at 50.0 µM) it was 59.1%; in assay [2] (setting [7]) it was 6%; in assay [2] (setting [8]), 68%; in assay [2] (at 50.0 µM), 65.2%. For the same compound, the growth inhibition is -2% in assay [3] (setting [7]); 75% (active) in assay [3] (setting [8]); 47.5% in assay [3] (at 50.0 µM); 6% in assay [4] (setting [7]); 42% in assay [4] (setting [8]); 85.2% (active) in assay [4] (at 50.0 µM). For the same compound, the growth inhibition in assay [5] (setting [7]) was -9%; in assay [5] (setting [8]), 62%; in assay [5] (at 50.0 µM), 81% (active); in assay [6] (setting [7]), 8%; in assay [6] (setting [8]) it was 80% (active); in assay [6] (at 50.0 µM), 71% (active).

As for `Cc1ccc(Nc2n[nH]c(=S)s2)cc1F`, the growth inhibition in assay [1] (setting [7]) was 37%; in assay [1] (setting [8]), 90% (active); in assay [1] (at 50.0 µM), 85.8% (active); in assay [2] (setting [7]), 46%; in assay [2] (setting [8]), 93% (active); in assay [2] (at 50.0 µM) it was 78.2% (active). Also, the growth inhibition in assay [3] (setting [7]) is 8%; in assay [3] (setting [8]), 79% (active); in assay [4] (setting [7]), 49%; in assay [4] (setting [8]), 80% (active); in assay [5] (setting [7]) it was 28%; in assay [5] (setting [8]) it was 80% (active). Moreover, the growth inhibition is 27% in assay [6] (setting [7]), 84% (active) in assay [6] (setting [8]) and 77.2% (active) in assay [6] (at 50.0 µM).

As to `CN1CCC(c2ccccc2)(c2ccccc2)C(=O)C1`, the growth inhibition is 11% in assay [1] (setting [7]); 95% (active) in assay [1] (setting [8]); 95.2% (active) in assay [1] (at 50.0 µM); -5% in assay [2] (setting [7]); 83% (active) in assay [2] (setting [8]); 94% (active) in assay [2] (at 50.0 µM). Besides, the growth inhibition in assay [3] (setting [7]) was 21%; in assay [3] (setting [8]) it was 95% (active); in assay [3] (at 50.0 µM) it was 93.8% (active); in assay [5] (setting [7]), 34%; in assay [5] (setting [8]) it was 96% (active); in assay [5] (at 50.0 µM) it was 89.2% (active). In addition, the growth inhibition in assay [6] (setting [7]) is 47%; in assay [6] (setting [8]), 95% (active); in assay [6] (at 50.0 µM) it was 94.5% (active).

Consider `CC(C)(C)c1ccc(CCO)cc1`, for which the growth inhibition in assay [1] (setting [7]) is -10%; in assay [1] (setting [8]), 7%; in assay [1] (at 50.0 µM) it was 33.5%; in assay [2] (setting [7]), -2%; in assay [2] (setting [8]) it was -4%; in assay [2] (at 50.0 µM) it was 5.35%. The growth inhibition was -3% in assay [3] (setting [7]); -5% in assay [3] (setting [8]); 12.2% in assay [3] (at 50.0 µM); -2% in assay [4] (setting [7]); -4% in assay [4] (setting [8]); -8.05% in assay [4] (at 50.0 µM). The growth inhibition in assay [6] (setting [7]) is -5%; in assay [6] (setting [8]) it was 2%; in assay [6] (at 50.0 µM) it was 19.9%.

`CC(/C=N/NC(N)=S)Cc1ccc(C(C)C)cc1` (stereo unspecified): the growth inhibition in assay [1] (setting [7]) is 28%; in assay [1] (setting [8]), 82% (active); in assay [1] (at 50.0 µM), 91.3% (active); in assay [2] (setting [7]), 45%; in assay [2] (setting [8]), 74% (active); in assay [2] (at 50.0 µM) it was 92.5% (active). In addition, the growth inhibition in assay [3] (setting [7]) is 98% (active); in assay [3] (setting [8]) it was 97% (active); in assay [4] (setting [7]) it was 98% (active); in assay [4] (setting [8]) it was 98% (active); in assay [5] (setting [7]) it was 99% (active); in assay [5] (setting [8]), 97% (active). Moreover, the growth inhibition was 32% in assay [6] (setting [7]), 74% (active) in assay [6] (setting [8]) and 91.1% (active) in assay [6] (at 50.0 µM).
